{"source": "PubChem BioAssay (NCATS)", "note": "Results filed as inconclusive are left out. Where a call stands in place of a potency, no number is given. The source made the active and inactive calls. Calls come from the whole dose curve; as a rule, active = well fitted cell-killing curve with a large enough effect; inconclusive = small, poorly fitted or top-dose-only effect; inactive = flat fitted curve, though single readings scatter."}
{"assay": "Cell Viability - LYMP2-016 (AID 984); note: nearly all actives have a fitted effect of over 55% in size", "conditions": "LYMP2-016 lymphoblastoid cell viability, qHTS; series mostly up to 92.2 µM", "text": "NIH Chemical Genomics Center [NCGC]\nNIH Molecular Libraries Screening Centers Network [MLSCN]\nNational Institutes of Environmental Health Sciences [NIEHS]\nNational Toxicology Program [NTP]\nWe have developed a 1536-well cell-based assay for quantitative high throughput screening (qHTS) against a number of cell lines to determine in vitro cytotoxicity of small molecules. This particular assay uses a human lymphoblastoid cell line (LYMP2-016) purchased from Coriell Institute for Medical Research.\nNCGC Assay Protocol Summary:\nThe CellTiter-Glo luminescent cell viability assay (Promega) is a homogeneous method to measure the number of viable cells in culture. The end point readout of this assay is based on quantitation of intracellular ATP, an indicator of metabolic activity, using the luciferase reaction. Luciferase catalyzes the oxidation of beetle Luciferin to oxyluciferin and light in the presence of ATP. The luminescent signal is proportional to amount of ATP present.\nUsing the CellTiter-Glo luminescent cell viability assay, the amount of cellular ATP was measured in the lymphoblastoid cell line with complete culture medium following compound treatment for 24 hours. The assay was performed in opaque white Kalypsys 1536-well plates. In the screen, tetraoctylammonium bromide was used as positive control. Library compounds were measured for their ability to cause acute toxicity in the cell line, as reflected by a decrease in intracellular ATP levels, in a concentration-dependent manner. […] AC50 values were determined from concentration-response data modeled with the standard Hill equation.\nqHTS protocol for CellTiter Glo lymphoblastoid cellular assay\n[Step] [Parameter] [Value] [Description]\n1. Reagent; 5 uL; 2500 lymphoblastoid cells/well\n2. Time; 5 hr; 37 C incubation\n4. Controls; 23 nL; Tetraoctylammonium bromide 6.4pM to 92 uM\n5. Time; 24 hr; 37 C incubation\n6. Reagent; 5 uL; CellTiter Glo reagent\n7. Time; 30 min; Room Temperature\n8. Detection; Luminescence; Viewlux plate reader\nKeywords: cell viability, cytotoxicity, lymphoblastoid cell line, luminescence, NTPHTS, NTPHTS_NCGC, NIEHS, DSSTox, MLSMR, MLSCN, NIH Roadmap, qHTS, NCGC"}
{"compound": "CC(=O)CCc1ccccc1", "Potency": "inactive"}
{"compound": "COc1cccc2sc(N)nc12", "Potency": "inactive"}
{"compound": "COc1ccc(N)c(OC)c1", "Potency": "inactive"}
{"compound": "CC(=O)Nc1cccc(N)c1", "Potency": "inactive"}
{"compound": "CC(=O)OC(C)=O", "Potency": "inactive"}
{"compound": "CC=O", "Potency": "inactive"}
{"compound": "CCCCOCCOCCOCCCC", "Potency": "inactive"}
{"compound": "C1CCCC1", "Potency": "inactive"}
{"compound": "CCCOCC(C)O", "note": "(stereo not given)", "Potency": "inactive"}
{"compound": "O=P(O)(OCc1ccccc1)OCc1ccccc1", "Potency": "inactive"}
{"compound": "CCCCC(C=O)CC", "note": "(stereo not given)", "Potency": "inactive"}
{"compound": "CCN(CC)c1cccc(O)c1", "Potency": "inactive"}
{"compound": "Cc1c(N)cccc1N", "Potency": "inactive"}
{"compound": "C=C(C)OC(C)=O", "Potency": "inactive"}
{"compound": "O=C1OC(=O)c2c(Cl)c(Cl)c(Cl)c(Cl)c21", "Potency": "inactive"}
{"compound": "COc1ccc(N)c(C)c1", "Potency": "inactive"}
{"compound": "Cc1ccc(C#N)cc1", "Potency": "inactive"}
{"compound": "CC(C)C=O", "Potency": "inactive"}
{"compound": "COC(=O)CCC(=O)OC", "Potency": "inactive"}
{"compound": "Cc1ccc(C(=O)O)cc1", "Potency": "inactive"}
{"compound": "C=Cc1ccccc1C=C", "Potency": "inactive"}
{"compound": "CC/C=C1/OC(=O)c2ccccc21", "Potency": "inactive"}
{"compound": "CC(C=O)Cc1ccc(C(C)(C)C)cc1", "note": "(stereo not given)", "Potency": "inactive"}
{"compound": "CN(C)CCCNCCCN", "Potency": "inactive"}
{"compound": "CCOCCOCC", "Potency": "inactive"}
{"compound": "C/C=C(/C)C#N", "Potency": "inactive"}
{"compound": "O=C(O)c1cccc(Cl)c1Cl", "Potency": "inactive"}
{"compound": "Cc1ccc2ccccc2c1[N+](=O)[O-]", "Potency": "inactive"}
{"compound": "CC(C)(C)c1ccc(OCC2CO2)cc1", "note": "(stereo not given)", "Potency": "inactive"}
{"compound": "CCN(Cc1ccccc1)c1ccccc1", "Potency": "inactive"}
{"compound": "C[C@@H]1CC2(OC3C[C@@]4(C)C5=CC[C@H]6C(C)(C)C(O[C@@H]7OC[C@@H](O)[C@H](O)[C@H]7O)CC[C@@]67C[C@@]57CC[C@]4(C)C31)OC(O)C1(C)OC21", "note": "(stereo not given in full)", "Potency": "inactive"}
{"compound": "c1ccc2c(c1)Oc1ccccc1S2", "Potency": "inactive"}
{"compound": "c1ccc(Oc2ccccc2)cc1", "Potency": "inactive"}
{"compound": "CCNS(=O)(=O)c1ccc(C)cc1", "Potency": "inactive"}
{"compound": "CCCCCNCCCCC", "Potency": "inactive"}
{"compound": "CCCC(C)CO", "note": "(stereo not given)", "Potency": "inactive"}
{"compound": "CNc1ccc([N+](=O)[O-])cc1", "Potency": "inactive"}
{"compound": "Cc1ccc(Br)cc1", "Potency": "inactive"}
{"compound": "CCCC(Cl)CCCC(Cl)CCC(Cl)CCC(Cl)CCC(Cl)CCCC(Cl)CCC", "note": "(stereo not given)", "Potency": "inactive"}
{"compound": "O=C(O)c1ccccc1Cl", "Potency": "inactive"}
